Measured values: publication PMC10668032, “Altered binding affinity of SIX1-Q177R correlates with enhanced WNT5A and WNT pathway effector expression in Wilms tumor”
Over roughly 33,000 sequences, “e-score” has its median near -0.053; the highest 2% begin near 0.38. Shown is part of a subset that was picked to be rich in the highest values.

Target: T1, SIX1 homeodomain (reference allele) (human, UniProt Q15475 108-198)
T1 sequence: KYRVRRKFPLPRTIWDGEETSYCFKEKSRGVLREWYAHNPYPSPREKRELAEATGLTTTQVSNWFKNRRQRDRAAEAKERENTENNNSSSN
Assay: universal protein binding microarray; Universal all-10-mer PBM (8x60K, AMADID 030236), 300 nM GST-tagged protein, Alexa Fluor 488 anti-GST; buffer, salt, pH and temperature not stated (as in Berger); high values mean tight binding
Conditions: protein: ivt; tags: N-terminal GST; dsDNA, one strand shown
Method in brief: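 Homeodomains fused to GST were made by in vitro transcription/translation and measured by anti-GST western blot with a recombinant GST standard curve. At 300 nM final concentration, they were applied in duplicate to universal 'all 10-mer' protein binding microarrays (8×60K format).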

Row | Sequence | binding signal [E-score]
1 | CAATACGC | 0.198 ± 0.00389
2 | AATATCAG | 0.225 ± 0.129
3 | ATATTCAG | 0.164 ± 0.0437
4 | ATACTTAC | 0.218 ± 0.0954
5 | AGAATATC | 0.283 ± 0.121
6 | AGAGATAT | 0.335 ± 0.0776
7 | TATGGGGA | 0.232 ± 0.0667
8 | ATCAGGAT | 0.394 ± 0.00836
9 | ATGATCCG | 0.452 ± 0.00636
10 | CACTATCA | 0.276 ± 0.0303
11 | ATATCAGA | 0.408 ± 0.0495
12 | CTATCTCA | 0.256 ± 0.0685
13 | ATCATAAT | 0.229 ± 0.0622
14 | AGATATGG | 0.335 ± 0.0142
15 | CGGGTGGA | 0.236 ± 0.0891
16 | GTGATCGA | 0.159 ± 0.103
17 | ATCATCAG | 0.154 ± 0.0285
18 | TATCTCCA | 0.282 ± 0.0362
19 | CGATACCA | 0.455 ± 0.0104
20 | ATCAAACC | 0.261 ± 0.00716
21 | TATCCACA | 0.326 ± 0.0288
22 | GAGATACC | 0.44068 ± 0.000332

Row | Sequence | binding signal [E-score]
23 | AGCCGTAT | 0.292 ± 0.018
24 | ACCCGACA | 0.239 ± 0.0574
25 | GTATCTCA | 0.392 ± 0.0267
26 | CGGATCAA | 0.417 ± 0.0173
27 | GATCGTAC | 0.274 ± 0.0438
28 | ATCGCCCG | 0.198 ± 0.0602
29 | AATATCGC | 0.299 ± 0.0725
30 | ACACCCAT | 0.271 ± 0.0323
31 | CACCGGTG | 0.196 ± 0.0172
32 | CGATATGC | 0.428 ± 0.00624
33 | CGAATACA | 0.151 ± 0.0627
34 | GAAGATCA | 0.196 ± 0.071
35 | ACCCGATA | 0.4 ± 0.0453
36 | AGATACTG | 0.34203 ± 0.000156
37 | GGGATGAA | 0.191 ± 0.0459
38 | GATAGATA | 0.364 ± 0.0331
39 | ATCCGAAT | 0.313 ± 0.0137
40 | AAACGTAT | 0.262 ± 0.0965
41 | AGTATCCC | 0.412 ± 0.00869
42 | AGATCCAA | 0.204 ± 0.00278
43 | ATGGGGTC | 0.168 ± 0.00238
44 | ATAGCATA | 0.218 ± 0.00716

Row | Sequence | binding signal [E-score]
45 | ACTATACT | 0.211 ± 0.0749
46 | AACCATCT | 0.154 ± 0.0503
47 | ATATCCAT | 0.389 ± 0.0181
48 | ATACACCA | 0.389 ± 0.0166
49 | ATAGATAT | 0.389 ± 0.0559
50 | AATACTAC | 0.181 ± 0.00602
51 | GTATCCGA | 0.426 ± 0.0105
52 | GATCGAGC | 0.218 ± 0.00887
53 | ATCACGTC | 0.189 ± 0.0151
54 | CTCATATC | 0.31 ± 0.0778
55 | CGATCCCG | 0.332 ± 0.04
56 | CTATCCTC | 0.282 ± 0.0379
57 | CTATCCGC | 0.3601 ± 0.000778
58 | ATAGTGTA | 0.205 ± 0.0143
59 | CGATAGGA | 0.26 ± 0.0286
60 | TATATTCA | 0.166 ± 0.0205
61 | GGGGATGA | 0.267 ± 0.0256
62 | ATCTCACA | 0.293 ± 0.0554
63 | ATGGTGTA | 0.305 ± 0.00747
64 | TATCGGCA | 0.244 ± 0.0173
65 | AGCGCGAT | 0.166 ± 0.026
66 | CCTGATCG | 0.197 ± 0.0659

Row | Sequence | binding signal [E-score]
67 | ATACCGCG | 0.377 ± 0.0129
68 | CAAACCCG | 0.174 ± 0.0382
69 | AAACACCC | 0.253 ± 0.0462
70 | AAAGATAC | 0.365 ± 0.0561
71 | AATATCAC | 0.38 ± 0.0781
72 | TATTAAAA | 0.18 ± 0.0684
73 | GCATCTCA | 0.186 ± 0.00338
74 | GAATATCA | 0.366 ± 0.0771
75 | CTATCGCA | 0.186 ± 0.0165
76 | AGATATTC | 0.219 ± 0.06
77 | CAGATTGA | 0.219 ± 0.0123
78 | ATACCGTG | 0.384 ± 0.0192
79 | GGACACGA | 0.176 ± 0.0225
80 | AGATCCCG | 0.302 ± 0.0627
81 | ATCCGGAG | 0.299 ± 0.0152
82 | AGATACCA | 0.422 ± 0.0101
83 | ACCCGGAT | 0.411 ± 0.0469
84 | GGATAGTA | 0.332 ± 0.00348
85 | GGTGTCGA | 0.408 ± 0.0576
86 | AAGGATCC | 0.35 ± 0.0205
87 | TAATACCA | 0.37 ± 0.0315
